This note sets out measurements from PubChem BioAssay AID1159580 (chemical genetic matrix, 2015).

The nature of the test: chemical genetic growth profiling, strain panel (AID 1159580).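 Also: tested at 20 µM; growth read once vehicle control cultures reached saturation at 30 °C; 1 = growth at the plate median or of vehicle wells; lower values mean less growth of the strain.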 To be noted: S. cerevisiae deletion strains, growth OD.
Where [1] appears, read: locus YDR150W, strain NUM1, stronger effect = lower value.
[2] abbreviates: locus YMR307W, strain GAS1, stronger effect = lower value.
[3] abbreviates: locus YNL153C, strain GIM3, stronger effect = lower value.
Setting [4] is: locus YNL322C, strain KRE1, stronger effect = lower value.

The whole screen tested about 5,500 compounds, of which about 2,000 (36%) were called active. Roughly 18% stayed inconclusive and do not appear here. This is one part of the list. Values without a mark were called inactive. Rule as the data show it: active = normalized growth mostly below about 0.91 (no sharp cut-off); inconclusive = no clear call, values can overlap the other calls; inactive = mostly above about 0.92.

`O=c1[nH]c2ccccc2c2ccccc12`: the normalized growth is 1.04 (locus YAL040C, strain CLN3, stronger effect = lower value); 1 (locus YCL061C, strain MRC1 (second series), stronger effect = lower value); 0.983 under setting [1]; 1.01 (locus YDR363W, strain ESC2, stronger effect = lower value); 0.987 (locus YER002W, strain NOP16, stronger effect = lower value); 0.979 under setting [2]. For the same compound, the normalized growth under setting [3] was 0.779 (active); the normalized growth (locus YNL175C, strain NOP13, stronger effect = lower value) is 0.975; the normalized growth (locus YNL197C, strain WHI3, stronger effect = lower value) was 0.967; the normalized growth (locus YNL224C, strain SQS1, stronger effect = lower value) is 1.01; the normalized growth under setting [4] is 0.983; the normalized growth (locus YOR083W, strain WHI5 (second series), stronger effect = lower value) is 0.945.
`CCCCCCCc1c(O)c2ccccc2[nH]c1=O`: the normalized growth runs as follows: (locus YAL013W, strain DEP1, stronger effect = lower value) 1.01; (locus YBR229C, strain ROT2, stronger effect = lower value) 0.998; (locus YCL061C, strain MRC1, stronger effect = lower value) 1.01; (locus YDL101C, strain DUN1, stronger effect = lower value) 1; under setting [1], 0.962; (locus YEL061C, strain CIN8, stronger effect = lower value) 1.01. Also, the normalized growth was 1 (locus YGR078C, strain PAC10, stronger effect = lower value); 1.01 (locus YGR229C, strain SMI1, stronger effect = lower value); 0.989 (locus YHR030C, strain SLT2, stronger effect = lower value); 1 (locus YHR087W, strain rtc3, stronger effect = lower value); 1 (locus YJL187C, strain SWE1, stronger effect = lower value); 1 (locus YJR043C, strain POL32, stronger effect = lower value). Also, the normalized growth reads like this: (locus YJR075W, strain HOC1, stronger effect = lower value) 1; (locus YKL190W, strain CNB1, stronger effect = lower value) 1.01; (locus YLR039C, strain RIC1, stronger effect = lower value) 1.01; (locus YLR058C, strain SHM2 (second series), stronger effect = lower value) 1.01; (locus YLR085C, strain ARP6, stronger effect = lower value) 1.01; (locus YLR262C, strain YPT6, stronger effect = lower value) 1.02. Also, the normalized growth is 1.01 (locus YML094W, strain GIM5, stronger effect = lower value); 1.02 (locus YMR219W, strain ESC1, stronger effect = lower value); 1.01 (locus YMR263W, strain SAP30, stronger effect = lower value); 0.961 under setting [2]; 1.01 (locus YNL128W, strain TEP1, stronger effect = lower value); 1.01 under setting [3]. The normalized growth was 1.03 (locus YNL298W, strain CLA4 (second series), stronger effect = lower value); 0.997 under setting [4]; 1.02 (locus YNR030W, strain Alg12, stronger effect = lower value); 1.02 (locus YPL055C, strain LGE1, stronger effect = lower value); 1.02 (locus YPL241C, strain CIN2, stronger effect = lower value); 1.07 (locus YPR135W, strain CTF4, stronger effect = lower value).
